Test results taken from PubChem BioAssay (EPA / NIEHS).
Activity calls are given as the source filed them. Rule for the calls: active = hit-call score of the fitted dose curve at least 0.9, where 1 is the maximum; inactive = score below 0.9.

Test: APR_HepG2_MitoticArrest_72hr: Apredica 72-hour HepG2 Assay for Mitotic Arrest (AID 2282918)
Settings: high-content imaging, actives raise or lower the signal
In short: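 High-content imaging of fixed human HepG2 cells after 72 h compound exposure (0.39–200 uM, duplicates, 0.5% DMSO); mitotic arrest scored from phospho-histone H3 and nuclear Hoechst staining relative to DMSO.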

AC50, active:
CCCCc1oc2ccccc2c1C(=O)c1cc(I)c(OCCN(CC)CC)c(I)c1 8.51 µM
CN(C)CCOC(c1ccccc1)c1ccccc1 111 µM
Cc1[nH]nc2c1N=C(c1ccccc1Cl)c1cc([N+](=O)[O-])ccc1N2 28.8 µM
O=C(CCCN1CCC(O)(c2ccc(Cl)cc2)CC1)c1ccc(F)cc1 19.8 µM
N=C(N)c1ccc(OCCCCCOc2ccc(C(=N)N)cc2)cc1 21.6 µM

outcome, inactive:
O=C1NS(=O)(=O)c2ccccc21
CCCCC=O
CC(=O)Nc1ccc(O)cc1
CCCCCCCCCCCCCCC
CN(Cc1cnc2nc(N)nc(N)c2n1)c1ccc(C(=O)N[C@@H](CCC(=O)O)C(=O)O)cc1
CS(=O)(=O)c1ccc([C@@H](CC2CCCC2)C(=O)Nc2cnccn2)cc1Cl
O=C(c1ccccc1)c1ccccc1
CCCCCCCCCCCCOS(=O)(=O)O

Test: APR_HepG2_MicrotubuleCSK_72hr: Apredica 72-hour HepG2 Assay for Microtubule CSK Stabilty (AID 2282919)
Settings: HepG2 microtubule cytoskeleton, high-content imaging, actives raise or lower the signal
Experimental: APR_HepG2_72hr is a cell-based, multiplexed-readout assay that uses HepG2, a human liver cell line, with measurements taken at 72 hours after chemical dosing in a 384-well plate.APR_HepG2_MicrotubuleCSK_72hr is one of 10 assay component(s) measured or calculated from the APR_HepG2_72hr assay. It is designed to make measurements of protein conformation, a form of conformation reporter, as detected with fluorescence intensity signals by HCS Fluorescent Imaging technology.Data from the assay component APR_HepG2_MicrotubuleCSK_72hr was analyzed into 1 assay endpoint. This assay endpoint, APR_HepG2_MicrotubuleCSK_72hr, was analyzed with bidirectional fitting relative to DMSO as the negative control and baseline of activity. Using a type of conformation reporter, measures of protein for gain or loss-of-signal activity can be used to understand the signaling at the cellular-level. Furthermore, this assay endpoint can be referred to as a primary readout, because this assay has produced multiple assay endpoints where this one serves a signaling function. To generalize the intended target to other relatable targets, this assay endpoint is annotated to the cell morphology intended target family, where the subfamily is cell conformation.
Cells were treated with dimethyl sulfoxide (DMSO) as a solvent control at a final concentration of 0.5% v/v or with compounds in DMSO with a resulting final DMSO concentration of 0.5% v/v. Compound treatment was done at concentrations of 0.39, 0.78, 1.56, 3.12, 6.24, 12.5, 25, 50, 100, and 200 uM in duplicate on each plate. Cells were treated with compounds for 1, 24, or 72 hr. Carbonyl […] m-chloro-phenylhydrazone (CCCP) and taxol were used as positive controls for mitochondrial function and cytoskeletal stability, respectively; DMSO served as the negative control for this experiment. Cells were fixed by the direct addition of 50 uL formaldehyde in Hank's Balanced Salt Solution (HBSS) to a final concentration of 3.7%. After incubation in the fixation medium for 30 min at room temperature (293-298 K), cells were rinsed twice with HBSS and treated with cell permeabilization buffer (16 uL of 0.5% Triton X-100) for 10 min at room temperature (293-298 K) before labeling. For mitochondrial membrane potential and mitochondrial measurements, pre-fixed cells were incubated with 50 uL of MitoTracker Red CMXRos (Invitrogen) at a concentration of 250 nM for 30 min before fixation. In the remaining cases, post-fixed cells were labeled by incubation with a multiplexed mixture of primary antibodies in HBSS for 60 min at room temperature (293-298 K) to detect immunoreactivity of c-Jun (1:500), phospho-histone H3 (1:100), phospho-histone H2A.x (1:200), p53 (1:400), alpha-tubulin (1:200) and Hoechst 33342 (2 ug/mL). Cells were labeled for multiplexed imaging on two separate plates: a) Hoechst 33342, MitoTracker Red, phospho-histone H3, and alpha-tubulin, and b) Hoechst 33342, phospho-histone H2A.x, and c-Jun. A final rinse with HBSS (50 uL) was performed before analysis. The primary and secondary antibodies for the proteins were phospho-histone H3 (rabbit anti-phospho-histone H3 and FITC-donkey anti-rabbit IgG), phospho-histone H2A.x (mouse anti-phospho-histone H2A.x and FITC-donkey anti-mouse IgG), c-Jun (rabbit anti-phospho-c-Jun and Cy3-donkey anti-rabbit IgG), p53 (sheep anti-p53 and Cy5-donkey anti-sheep IgG), alpha-tubulin (mouse anti-alpha-tubulin and Cy5-donkey anti-mouse IgG). These antibodies are available as the CellCiphr HepG2 assay kit (Millipore).Digital images of each well were captured using a Cellomics ArrayScan VTI (Thermo Scientific Cellomics) (0.8 NA objective, 0.63x optical coupler, and XF-93 filter set) at 20x magnification. The images were acquired using the autofocus feature of the ArrayScan instrument, which entails the following steps. First, the camera focuses on channel 1 (Hoechst 33342), where nuclei are identified. Second, a Z offset of 1 um is used for capturing mitochondria (MitoTracker Red). […]

outcome, inactive:
O=C1NS(=O)(=O)c2ccccc21
CCCCC=O
Cc1[nH]nc2c1N=C(c1ccccc1Cl)c1cc([N+](=O)[O-])ccc1N2
N=C(N)c1ccc(OCCCCCOc2ccc(C(=N)N)cc2)cc1
CCCCCCCCCCCCCCC
CN(Cc1cnc2nc(N)nc(N)c2n1)c1ccc(C(=O)N[C@@H](CCC(=O)O)C(=O)O)cc1
CCCCCCCCCCCCOS(=O)(=O)O

Test: APR_HepG2_P-H2AX_24hr: Apredica 24-hour HepG2 Assay for H2AX Phosphorylation (AID 2282920)
Settings: high-content imaging, actives raise or lower the signal
In short: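 High-content imaging of phospho-histone H2A.x immunofluorescence, nuclei counterstained with Hoechst 33342, in fixed HepG2 cells. Compounds ran 0.39–200 uM in duplicate for 24 h, final DMSO 0.5%. Signal change fitted both directions against DMSO.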

AC50, active:
CCCCc1oc2ccccc2c1C(=O)c1cc(I)c(OCCN(CC)CC)c(I)c1 51.7 µM
Cc1[nH]nc2c1N=C(c1ccccc1Cl)c1cc([N+](=O)[O-])ccc1N2 24.9 µM
O=C(CCCN1CCC(O)(c2ccc(Cl)cc2)CC1)c1ccc(F)cc1 100 µM
N=C(N)c1ccc(OCCCCCOc2ccc(C(=N)N)cc2)cc1 39.7 µM

outcome, inactive:
CN(C)CCOC(c1ccccc1)c1ccccc1
O=C1NS(=O)(=O)c2ccccc21
CCCCC=O
CC(=O)Nc1ccc(O)cc1
OCC(CO)(CBr)CBr
CCCCCCCCCCCCCCC
CN(Cc1cnc2nc(N)nc(N)c2n1)c1ccc(C(=O)N[C@@H](CCC(=O)O)C(=O)O)cc1
CS(=O)(=O)c1ccc([C@@H](CC2CCCC2)C(=O)Nc2cnccn2)cc1Cl
CCCCC(CC)C(=O)O (configuration not stated)
O=C(c1ccccc1)c1ccccc1
CCCCCCCCCCCCOS(=O)(=O)O

Test: APR_HepG2_StressKinase_72hr: Apredica 72-hour HepG2 Assay for Stress Kinase (AID 2282921)
Settings: HepG2 stress kinase (phospho-c-Jun) imaging, actives raise or lower the signal
In short: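 Cells were exposed for 72 h to ten concentrations (0.39–200 uM, duplicate) at 0.5% v/v DMSO final, then fixed with 3.7% formaldehyde, permeabilized and immunostained for phospho-c-Jun (Cy3 secondary) with Hoechst nuclear counterstain.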

outcome, inactive:
CCCCc1oc2ccccc2c1C(=O)c1cc(I)c(OCCN(CC)CC)c(I)c1
CN(C)CCOC(c1ccccc1)c1ccccc1
CCCCC=O
CC(=O)Nc1ccc(O)cc1
OCC(CO)(CBr)CBr
N=C(N)c1ccc(OCCCCCOc2ccc(C(=N)N)cc2)cc1
CCCCCCCCCCCCCCC
CN(Cc1cnc2nc(N)nc(N)c2n1)c1ccc(C(=O)N[C@@H](CCC(=O)O)C(=O)O)cc1
CS(=O)(=O)c1ccc([C@@H](CC2CCCC2)C(=O)Nc2cnccn2)cc1Cl
CCCCC(CC)C(=O)O (configuration not stated)
O=C(c1ccccc1)c1ccccc1
CCCCCCCCCCCCOS(=O)(=O)O

AC50, active:
Cc1[nH]nc2c1N=C(c1ccccc1Cl)c1cc([N+](=O)[O-])ccc1N2 11.7 µM
O=C(CCCN1CCC(O)(c2ccc(Cl)cc2)CC1)c1ccc(F)cc1 42.5 µM

Test: APR_HepG2_StressKinase_24hr: Apredica 24-hour HepG2 Assay for Stress Kinase (AID 2282922)
Settings: HepG2 stress kinase (phospho-c-Jun) imaging, actives raise or lower the signal
In short: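 HepG2 cells exposed 24 h to 0.39–200 uM compound in duplicate (0.5% v/v DMSO final). Cells fixed in 3.7% formaldehyde, permeabilized and immunostained for phospho-c-Jun; read by high-content fluorescence imaging, fitted bidirectionally against DMSO.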

AC50, active:
CCCCc1oc2ccccc2c1C(=O)c1cc(I)c(OCCN(CC)CC)c(I)c1 58.2 µM
Cc1[nH]nc2c1N=C(c1ccccc1Cl)c1cc([N+](=O)[O-])ccc1N2 19.8 µM
O=C(CCCN1CCC(O)(c2ccc(Cl)cc2)CC1)c1ccc(F)cc1 103 µM

outcome, inactive:
CN(C)CCOC(c1ccccc1)c1ccccc1
CCCCC=O
CC(=O)Nc1ccc(O)cc1
OCC(CO)(CBr)CBr
N=C(N)c1ccc(OCCCCCOc2ccc(C(=N)N)cc2)cc1
CCCCCCCCCCCCCCC
CN(Cc1cnc2nc(N)nc(N)c2n1)c1ccc(C(=O)N[C@@H](CCC(=O)O)C(=O)O)cc1
CS(=O)(=O)c1ccc([C@@H](CC2CCCC2)C(=O)Nc2cnccn2)cc1Cl
CCCCC(CC)C(=O)O (configuration not stated)
O=C(c1ccccc1)c1ccccc1
CCCCCCCCCCCCOS(=O)(=O)O

Test: APR_HepG2_p53Act_72hr: Apredica 72-hour HepG2 Assay for p53 Activation (AID 2282923);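 note: average cellular p53 protein immunofluorescence intensity in HepG2 cells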
Settings: high-content imaging, actives raise or lower the signal
In short: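 Cells were dosed for 72 hr with compounds at 0.39–200 uM in duplicate (final DMSO 0.5% v/v), then fixed in 3.7% formaldehyde, permeabilized with Triton X-100 and immunostained for p53 (Cy5) with Hoechst 33342 nuclear counterstain.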

AC50, active:
CCCCc1oc2ccccc2c1C(=O)c1cc(I)c(OCCN(CC)CC)c(I)c1 75.5 µM
O=C(CCCN1CCC(O)(c2ccc(Cl)cc2)CC1)c1ccc(F)cc1 37.3 µM
O=C(c1ccccc1)c1ccccc1 0.304 µM

outcome, inactive:
CS(=O)(=O)c1ccc([C@@H](CC2CCCC2)C(=O)Nc2cnccn2)cc1Cl
